Source: PubChem BioAssay (EPA / NIEHS)
Where “and” joins values, the source holds several entries; their conditions need not be identical. Equal values may be shown once. Calls of active or inactive are those of the source. How the source made its calls: active means hit-call score of the fitted dose curve at least 0.9, where 1 is the maximum; inactive means score below 0.9.

Key:
[1] = BSK_CASM3C_Proliferation: Cell Proliferation Assessment in the BioMAP Diversity Plus: CASM3C Assay (AID 2283047); conditions: primary human coronary artery smooth muscle cells;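 further: sulforhodamine B total protein stain as relative cell number at 560 nm; sub-confluent cells exposed 48 h before staining; fitted both ways against DMSO so gain or loss of cell number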
[2] = read-out: Tissue Factor, F3 (gene 2152); experiment: BSK_CASM3C_TissueFactor: BioMAP Diversity Plus: CASM3C Assay for Tissue Factor Biomarker Activity (AID 2283052); conditions: primary human coronary artery smooth muscle cells; actives raise or lower the signal;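 further: cell surface tissue factor protein level read by ELISA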
[3] = read-out: Vascular cell adhesion molecule 1 (VCAM1), VCAM1 (gene 7412); experiment: BSK_CASM3C_VCAM1: BioMAP Diversity Plus: CASM3C Assay for Vascular cell adhesion molecule 1 (VCAM1) Biomarker Activity (AID 2283055); conditions: primary human coronary artery smooth muscle cells; actives raise or lower the signal;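 further: VCAM-1 protein level quantified by ELISA on the cells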
[4] = read-out: Epidermal growth factor receptor (EGFR), EGFR (gene 1956); experiment: BSK_hDFCGF_EGFR: BioMAP Diversity Plus: hDFCGF Assay for Epidermal growth factor receptor (EGFR) Biomarker Activity (AID 2283057); conditions: primary human foreskin fibroblasts; actives raise or lower the signal
In short: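 Measured by ELISA: EGFR levels on primary human foreskin fibroblasts 24 h after chemical treatment, analysed relative to DMSO with bidirectional fitting.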

[5] = read-out: Interleukin-8 (IL8), CXCL8 (gene 3576); experiment: BSK_hDFCGF_IL8: BioMAP Diversity Plus: hDFCGF Assay for Interleukin-8 (IL8) Biomarker Activity (AID 2283058); conditions: primary human foreskin fibroblasts; actives raise or lower the signal
In short: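 ELISA read-out of IL-8 from primary human foreskin fibroblast cultures taken 24 h after dosing; values are bidirectional fits relative to DMSO vehicle.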

[6] = BSK_hDFCGF_SRB: Viability Assessment in the BioMAP Diversity Plus: hDFCGF Assay (AID 2283061); conditions: primary human foreskin fibroblasts;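 further: cells exposed to compound for 24 h before the read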
In short: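 Primary human foreskin fibroblasts; 24 h post-dose; fixed 10% TCA, stained 0.1% SRB, A560 read; total protein as overt cytotoxicity measure; curves fit bidirectionally vs DMSO control.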

[7] = read-out: TIMP metallopeptidase inhibitor 1 (TIMP1), TIMP1 (gene 7076); experiment: BSK_hDFCGF_TIMP1: BioMAP Diversity Plus: hDFCGF Assay for TIMP metallopeptidase inhibitor 1 (TIMP1) Biomarker Activity (AID 2283062); conditions: primary human foreskin fibroblasts; actives raise or lower the signal
In short: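 ELISA readout of TIMP-1 from human dermal foreskin fibroblast cultures 24 h post-dosing. Curves were fitted in both directions against DMSO baseline, with SRB total-protein staining in parallel cultures as a cytotoxicity check.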

[8] = read-out: Monokine induced gamma interferon (MIG), CXCL9 (gene 4283); experiment: BSK_hDFCGF_MIG: BioMAP Diversity Plus: hDFCGF Assay for Monokine induced gamma interferon (MIG) Biomarker Activity (AID 2283063); conditions: primary human foreskin fibroblasts; actives raise or lower the signal
In short: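 Fibroblasts (human foreskin, primary) dosed, 24 h, MIG by ELISA; fit bidirectional vs DMSO.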

[9] = read-out: Matrix Metallopeptidase 1 (MMP1), MMP1 (gene 4312); experiment: BSK_hDFCGF_MMP1: BioMAP Diversity Plus: hDFCGF Assay for Matrix Metallopeptidase 1 (MMP1) Biomarker Activity (AID 2283064); conditions: primary human foreskin fibroblasts; actives raise or lower the signal
In short: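 Primary human foreskin fibroblasts exposed to chemicals for 24 h; MMP1 measured by ELISA. Cytotoxicity tracked by SRB staining in parallel cultures; bidirectional fit relative to DMSO.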

[10] = read-out: Vascular cell adhesion molecule 1 (VCAM1), VCAM1 (gene 7412); experiment: BSK_hDFCGF_VCAM1: BioMAP Diversity Plus: hDFCGF Assay for Vascular cell adhesion molecule 1 (VCAM1) Biomarker Activity (AID 2283065); conditions: primary human foreskin fibroblasts; actives raise or lower the signal;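 on AC50: VCAM-1 protein level quantified by ELISA after 24 h chemical exposure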
In short: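 ELISA read-out of VCAM-1 on human skin fibroblasts, 24 h post-dose; gain or loss of signal fitted bidirectionally against DMSO baseline.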

[11] = read-out: Plasminogen activator inhibitor-1 (PAI1), SERPINE1 (gene 5054); experiment: BSK_hDFCGF_PAI1: BioMAP Diversity Plus: hDFCGF Assay for Plasminogen activator inhibitor-1 (PAI1) Biomarker Activity (AID 2283066); conditions: primary human foreskin fibroblasts; actives raise or lower the signal
In short: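 PAI-1 levels, determined by ELISA, served as the endpoint in human foreskin fibroblast cultures exposed to compound for 24 h, with DMSO as baseline.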

[12] = read-out: Interferon-gamma inducible Protein 10 (IP10), CXCL10 (gene 3627); experiment: BSK_KF3CT_IP10: BioMAP Diversity Plus: KF3CT Assay for Interferon-gamma inducible Protein 10 (IP10) Biomarker Activity (AID 2283068); conditions: primary human keratinocytes with fibroblasts; actives raise or lower the signal
In short: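 KF3CT co-culture (keratinocytes + foreskin fibroblasts), 24 h compound, IP-10 by ELISA; bidirectional fit vs DMSO baseline.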

[13] = BSK_KF3CT_SRB: Viability Assessment in the BioMAP Diversity Plus: KF3CT Assay (AID 2283069); conditions: primary human keratinocytes with fibroblasts;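 further: total protein by sulforhodamine B staining as a cytotoxicity measure; read 24 h after compound addition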
In short: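 Human keratinocyte and foreskin fibroblast co-culture exposed to chemical for 24 h. Total protein measured in parallel cultures by 0.1% sulforhodamine B staining after 10% TCA fixation, read at 560 nm; bidirectional fit relative to DMSO.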

[14] = read-out: TIMP metallopeptidase inhibitor 2 (TIMP2), TIMP2 (gene 7077); experiment: BSK_KF3CT_TIMP2: BioMAP Diversity Plus: KF3CT Assay for TIMP metallopeptidase inhibitor 2 (TIMP2) Biomarker Activity (AID 2283071); conditions: primary human keratinocytes with fibroblasts; actives raise or lower the signal
In short: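 Keratinocyte–fibroblast co-culture, 24 h exposure; TIMP-2 ELISA, DMSO-normalised bidirectional fit. Parallel SRB (0.1%, TCA-fixed, 560 nm) total-protein staining gauges cytotoxicity.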

[15] = read-out: Transforming growth factor beta 1 (TGFb1), TGFB1 (gene 7040); experiment: BSK_KF3CT_TGFb1: BioMAP Diversity Plus: KF3CT Assay for Transforming growth factor beta 1 (TGFb1) Biomarker Activity (AID 2283072); conditions: primary human keratinocytes with fibroblasts; actives raise or lower the signal
In short: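 Signal changes in either direction, relative to DMSO, define activity here. TGF-b1 is read by ELISA from a human keratinocyte-fibroblast co-culture 24 h post-dose.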

[16] = read-out: urokinase plasminogen activator (uPA), PLAU (gene 5328); experiment: BSK_KF3CT_uPA: BioMAP Diversity Plus: KF3CT Assay for urokinase plasminogen activator (uPA) Biomarker Activity (AID 2283075); conditions: primary human keratinocytes with fibroblasts; actives raise or lower the signal
In short: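 Primary human keratinocyte/foreskin fibroblast co-culture exposed to chemical; uPA measured by ELISA at 24 h. Bidirectional fit versus DMSO, with parallel SRB total-protein staining for cytotoxicity.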

[17] = read-out: Macrophage colony-stimulating factor (MCSF), CSF1 (gene 1435); experiment: BSK_LPS_MCSF: BioMAP Diversity Plus: LPS Assay for Macrophage colony-stimulating factor (MCSF) Biomarker Activity (AID 2283083); conditions: primary human HUVEC with PBMC; actives raise or lower the signal
In short: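 HUVEC + PBMC co-culture (human primary), 24 h post-dose; M-CSF by ELISA; gain/loss of signal fitted bidirectionally vs DMSO baseline.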

[18] = read-out: Tissue Factor, F3 (gene 2152); experiment: BSK_LPS_TissueFactor: BioMAP Diversity Plus: LPS Assay for Tissue Factor Biomarker Activity (AID 2283084); conditions: primary human HUVEC with PBMC; actives raise or lower the signal
In short: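 HUVEC/PBMC co-culture, LPS-activated; CD142 ELISA read 24 h post-dose; bidirectional curve fit vs DMSO negative control.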

[19] = read-out: Vascular cell adhesion molecule 1 (VCAM1), VCAM1 (gene 7412); experiment: BSK_LPS_VCAM1: BioMAP Diversity Plus: LPS Assay for Vascular cell adhesion molecule 1 (VCAM1) Biomarker Activity (AID 2283086); conditions: primary human HUVEC with PBMC; actives raise or lower the signal
In short: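 Primary human vascular co-culture (umbilical vein endothelium plus PBMC) stimulated with LPS received chemical; 24 h later VCAM-1 was read by ELISA. Overt cytotoxicity was assessed by sulforhodamine B staining of parallel cultures at the same time point.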

[20] = read-out: CD38, CD38 (gene 952); experiment: BSK_SAg_CD38: BioMAP Diversity Plus: SAg Assay for CD38 Biomarker Activity (AID 2283087); conditions: primary human HUVEC with PBMC; actives raise or lower the signal
In short: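 Fluorescence ELISA of cell-surface CD38 served as the read-out, with either increase or decrease fitted against DMSO controls. Cells were a human umbilical vein endothelium plus PBMC co-culture under SEB/TSST-1 stimulation, measured 24 h after dosing.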

Measured: AC50

CC(C)CCCCCCCOC(=O)c1ccccc1C(=O)OCCCCCCCC(C)C
inactive: [1] | [2] | [3] | [4] | [5] | [6] | [7] | [8] | [9] | [10] | [11] | [12] | [13] | [14] | [15] | [16] | [17] | [18] | [19] | [20]

CCC(C)c1cc([N+](=O)[O-])cc([N+](=O)[O-])c1OC(=O)C=C(C)C (stereo not given)
inactive: [4] | [5]
active: [1] 36.2 µM | [2] 7.73 µM | [3] 20.5 µM | [6] 11.5 µM | [7] 12 µM | [8] 9.88 µM | [9] 12.3 µM | [10] 5.91 µM | [11] 3.95 µM | [12] 13.9 µM | [13] 31.7 µM | [14] 21.1 µM | [15] 12.4 µM | [16] 30.3 µM | [17] 13 µM | [18] 33.5 µM | [19] 20 µM | [20] 10.3 µM

CC(C)(C)C(O)C(Oc1ccc(-c2ccccc2)cc1)n1cncn1 (stereo not given)
inactive: [4] | [5] | [6] | [7] | [8] | [9] | [10] | [11] | [12] | [13] | [16] | [17] | [18] | [19] | [20]
active: [1] 26.3 µM | [2] 14.4 µM | [3] 30.9 µM | [14] 20 µM | [15] 20 µM

CCc1cc(C)cc(CC)c1-c1c(OC(=O)C(C)(C)C)n2n(c1=O)CCOCC2
inactive: [3] | [4] | [5] | [7] | [8] | [9] | [10] | [12] | [13] | [16] | [17] | [18] | [20]
active: [1] 20 µM | [2] 8.26 µM | [6] 31.5 µM | [11] 3.97 µM | [14] 3.97 µM | [15] 20 µM | [19] 3.97 µM

Nc1ccc(-c2ccc(N)c(N)c2)cc1N
inactive: [1] | [4] | [5] | [6] | [7] | [8] | [9] | [11] | [12] | [13] | [16] | [17] | [18] | [20]
active: [2] 11.3 µM | [3] 10 µM | [10] 11.7 µM | [14] 20 µM | [15] 26.6 µM | [19] 20 µM

O=C1C(Cl)=C(Cl)C(=O)C(Cl)=C1Cl
active: [1] 5.78 µM | [2] 6.19 µM | [3] 15.3 µM | [5] 28.8 µM | [6] 6.62 µM | [7] 12.5 µM | [8] 31.4 µM | [9] 26.8 µM | [10] 11.1 µM | [11] 27.1 µM | [12] 23.7 µM | [14] 12.1 µM | [15] 20 µM | [16] 28.5 µM | [17] 25.2 µM | [18] 30.1 µM | [19] 16.2 µM | [20] 28.5 µM
inactive: [4] | [13]

CC(C)(C)C(=O)CCl
active: [1] 20 µM | [3] 11.7 µM | [10] 12.2 µM | [11] 0.405 µM | [17] 30.4 µM | [19] 24.3 µM | [20] 27 µM
inactive: [2] | [4] | [5] | [6] | [7] | [8] | [9] | [12] | [13] | [14] | [15] | [16] | [18]

O=C1C=CC(=O)C=C1
active: [1] 30.4 µM and 15.2 µM | [3] 9.42 µM and 24.7 µM | [6] 36.3 µM and 12.7 µM | [7] 20 µM and 13.2 µM | [8] 11.2 µM and 28.8 µM | [9] 32.2 µM and 26.5 µM | [10] 19 µM and 12.8 µM | [11] 20 µM and 19.2 µM | [12] 27.8 µM and 24.1 µM | [14] 28.7 µM and 12.4 µM | [15] 29.9 µM and 12.4 µM | [16] 30.9 µM and 30.6 µM | [17] 20 µM and 28.7 µM | [19] 20 µM | [20] 30.4 µM and 25.7 µM
inactive: [2] | [4] | [5] | [13] | [18]

O=S(=O)(c1ccccc1)c1ccccc1
inactive: [1] | [2] | [3] | [4] | [5] | [6] | [7] | [8] | [9] | [10] | [11] | [12] | [13] | [14] | [15] | [16] | [17] | [18] | [19] | [20]

COCC(=O)N(c1c(C)cccc1C)N1CCOC1=O
inactive: [1] | [2] | [3] | [4] | [5] | [6] | [7] | [8] | [9] | [10] | [11] | [12] | [13] | [14] | [15] | [16] | [17] | [18] | [19] | [20]

O=C(CCl)c1ccccc1
inactive: [2] | [4]
active: [1] 2.44 µM | [3] 7.45 µM | [5] 7.52 µM | [6] 4.74 µM | [7] 5.12 µM | [8] 6.78 µM | [9] 9.79 µM | [10] 2.56 µM | [11] 6.44 µM | [12] 13.8 µM | [13] 30.9 µM | [14] 36.4 µM | [15] 25.7 µM | [16] 30 µM | [17] 4.37 µM | [18] 5.81 µM | [19] 3.68 µM | [20] 4.55 µM
